Over roughly 16,000 sequences, “rpm ratio (pull-down/input)” has its median near 0.5; the highest 2% begin near 5.5. Shown is part of a subset that was picked to be rich in the highest values.

The target of this assay is T1, MBP-FoxP3dN (Mus musculus, UniProt Q99JB6 188-423).
T1 sequence: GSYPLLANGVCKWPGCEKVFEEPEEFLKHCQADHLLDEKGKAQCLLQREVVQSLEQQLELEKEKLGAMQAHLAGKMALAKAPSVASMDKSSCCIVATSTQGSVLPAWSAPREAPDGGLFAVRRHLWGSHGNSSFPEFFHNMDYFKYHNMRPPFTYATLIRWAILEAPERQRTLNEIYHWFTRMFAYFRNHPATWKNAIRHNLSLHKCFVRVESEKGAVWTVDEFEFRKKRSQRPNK
In words: PD-seq (MBP pull-down with sequencing); 20 mM Tris-HCl pH 7.5, 100 mM NaCl, 1.5 mM MgCl2, 0.4 uM protein, 0.1 uM dsDNA library, 30 min, room temperature, amylose pull-down; high values mean tight binding. Particulars: protein: recombinant; tags: His6-MBP; chain copies: 2; dsDNA, one strand shown. Put shortly:
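In Tris pH 7.5 buffer with NaCl and MgCl2, 0.4 µM His6-MBP-tagged mouse FoxP3 or FoxP1 fragment lacking the N-terminus, from E. coli, met 0.1 µM Klenow-filled double-stranded degenerate DNA library for 30 min at room temperature. Three washes on amylose resin followed capture of the complexes, then proteinase K release of DNA, PCR barcoding and Illumina sequencing. Binding is taken as pooled-replicate reads-per-million enrichment of pull-down relative to input.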
For “GATGATTGTTCTCCCAGCTGATGAATTTTTCGTGTCGAGTAAACAAATTTTCCTAATCTTTCTGTTCAAGCGCCATCTAC”, the binding signal is 0.363 RPM ratio (pull-down/input).

As for “GATGATTGTTCTCCCAGCTGATGAATTGCATTCCTCGAGTAAACAAATTTTCCTAATCTTTCTGTTCAAGCGCCATCTAC”, the binding signal was 3.39 RPM ratio (pull-down/input).

Regarding “GATGATTGTTCTCCCAGCTGATGAATTTATTTATTCGAGTAAACAAATTTTCCTAATCTTTCTGTTCAAGCGCCATCTAC”, the binding signal is 5.86 RPM ratio (pull-down/input).

Turning to “GATGATTGTTCTCCCAGCTGATGAATTGTTATTTTCGAGTAAACAAATTTTCCTAATCTTTCTGTTCAAGCGCCATCTAC”, the binding signal was 4.89 RPM ratio (pull-down/input).

For the sequence “GATGATTGTTCTCCCAGCTGATGAATTTGTCGTGTCGAGTAAACAAATTTTCCTAATCTTTCTGTTCAAGCGCCATCTAC”, the binding signal was 5.6 RPM ratio (pull-down/input).

For “GATGATTGTTCTCCCAGCTGATGAATTCATTCCGTCGAGTAAACAAATTTTCCTAATCTTTCTGTTCAAGCGCCATCTAC”, the binding signal is 0.236 RPM ratio (pull-down/input).

“GATGATTGTTCTCCCAGCTGATGAATTTTATTATTCGAGTAAACAAATTTTCCTAATCTTTCTGTTCAAGCGCCATCTAC”: the binding signal was 5.53 RPM ratio (pull-down/input).

Consider “GATGATTGTTCTCCCAGCTGATGAATTGTTTTTTTCGAGTAAACAAATTTTCCTAATCTTTCTGTTCAAGCGCCATCTAC”, for which the binding signal is 4.84 RPM ratio (pull-down/input).

“GATGATTGTTCTCCCAGCTGATGAATTTGGTTGTTCGAGTAAACAAATTTTCCTAATCTTTCTGTTCAAGCGCCATCTAC”: the binding signal was 5.35 RPM ratio (pull-down/input).

Regarding “GATGATTGTTCTCCCAGCTGATGAATTTTATTGCTCGAGTAAACAAATTTTCCTAATCTTTCTGTTCAAGCGCCATCTAC”, the binding signal was 2.06 RPM ratio (pull-down/input).

As to “GATGATTGTTCTCCCAGCTGATGAATTGATCAAATCGAGTAAACAAATTTTCCTAATCTTTCTGTTCAAGCGCCATCTAC”, the binding signal was 0.304 RPM ratio (pull-down/input).

As for “GATGATTGTTCTCCCAGCTGATGAATTCTCCCACTCGAGTAAACAAATTTTCCTAATCTTTCTGTTCAAGCGCCATCTAC”, the binding signal was 0.246 RPM ratio (pull-down/input).

Consider “GATGATTGTTCTCCCAGCTGATGAATTTTTGACCTCGAGTAAACAAATTTTCCTAATCTTTCTGTTCAAGCGCCATCTAC”, for which the binding signal was 0.237 RPM ratio (pull-down/input).

Consider “GATGATTGTTCTCCCAGCTGATGAATTATGAATCTCGAGTAAACAAATTTTCCTAATCTTTCTGTTCAAGCGCCATCTAC”, for which the binding signal was 2.3 RPM ratio (pull-down/input).

With “GATGATTGTTCTCCCAGCTGATGAATTGTATAACTCGAGTAAACAAATTTTCCTAATCTTTCTGTTCAAGCGCCATCTAC”, the binding signal is 0.812 RPM ratio (pull-down/input).

As to “GATGATTGTTCTCCCAGCTGATGAATTGCCACACTCGAGTAAACAAATTTTCCTAATCTTTCTGTTCAAGCGCCATCTAC”, the binding signal is 1.52 RPM ratio (pull-down/input).

Consider “GATGATTGTTCTCCCAGCTGATGAATTATGCAACTCGAGTAAACAAATTTTCCTAATCTTTCTGTTCAAGCGCCATCTAC”, for which the binding signal is 6.6 RPM ratio (pull-down/input).

As for “GATGATTGTTCTCCCAGCTGATGAATTATTCCGATCGAGTAAACAAATTTTCCTAATCTTTCTGTTCAAGCGCCATCTAC”, the binding signal is 0.214 RPM ratio (pull-down/input).

Regarding “GATGATTGTTCTCCCAGCTGATGAATTGTATTTTTCGAGTAAACAAATTTTCCTAATCTTTCTGTTCAAGCGCCATCTAC”, the binding signal was 3.78 RPM ratio (pull-down/input).

Regarding “GATGATTGTTCTCCCAGCTGATGAATTACGTGCCTCGAGTAAACAAATTTTCCTAATCTTTCTGTTCAAGCGCCATCTAC”, the binding signal was 0.855 RPM ratio (pull-down/input).

In the case of “GATGATTGTTCTCCCAGCTGATGAATTTAGAGACTCGAGTAAACAAATTTTCCTAATCTTTCTGTTCAAGCGCCATCTAC”, the binding signal is 0.585 RPM ratio (pull-down/input).

“GATGATTGTTCTCCCAGCTGATGAATTGCCCATGTCGAGTAAACAAATTTTCCTAATCTTTCTGTTCAAGCGCCATCTAC”: the binding signal was 0.577 RPM ratio (pull-down/input).

In the case of “GATGATTGTTCTCCCAGCTGATGAATTTTGCCTGTCGAGTAAACAAATTTTCCTAATCTTTCTGTTCAAGCGCCATCTAC”, the binding signal was 5.62 RPM ratio (pull-down/input).

For the sequence “GATGATTGTTCTCCCAGCTGATGAATTAAAGCTGTCGAGTAAACAAATTTTCCTAATCTTTCTGTTCAAGCGCCATCTAC”, the binding signal was 0.47 RPM ratio (pull-down/input).

As for “GATGATTGTTCTCCCAGCTGATGAATTTATTGTCTCGAGTAAACAAATTTTCCTAATCTTTCTGTTCAAGCGCCATCTAC”, the binding signal was 6.72 RPM ratio (pull-down/input).

For the sequence “GATGATTGTTCTCCCAGCTGATGAATTGTTTTCTTCGAGTAAACAAATTTTCCTAATCTTTCTGTTCAAGCGCCATCTAC”, the binding signal is 4.15 RPM ratio (pull-down/input).

As for “GATGATTGTTCTCCCAGCTGATGAATTGATTTGTTCGAGTAAACAAATTTTCCTAATCTTTCTGTTCAAGCGCCATCTAC”, the binding signal is 3.85 RPM ratio (pull-down/input).

“GATGATTGTTCTCCCAGCTGATGAATTGCGCCTTTCGAGTAAACAAATTTTCCTAATCTTTCTGTTCAAGCGCCATCTAC”: the binding signal was 6.82 RPM ratio (pull-down/input).

As for “GATGATTGTTCTCCCAGCTGATGAATTTACGCATTCGAGTAAACAAATTTTCCTAATCTTTCTGTTCAAGCGCCATCTAC”, the binding signal was 6.38 RPM ratio (pull-down/input).

Take “GATGATTGTTCTCCCAGCTGATGAATTGCCATCCTCGAGTAAACAAATTTTCCTAATCTTTCTGTTCAAGCGCCATCTAC”: the binding signal is 0.935 RPM ratio (pull-down/input).

As to “GATGATTGTTCTCCCAGCTGATGAATTATACACGTCGAGTAAACAAATTTTCCTAATCTTTCTGTTCAAGCGCCATCTAC”, the binding signal was 0.65 RPM ratio (pull-down/input).

For “GATGATTGTTCTCCCAGCTGATGAATTTTTATTATCGAGTAAACAAATTTTCCTAATCTTTCTGTTCAAGCGCCATCTAC”, the binding signal was 0.779 RPM ratio (pull-down/input).

Consider “GATGATTGTTCTCCCAGCTGATGAATTGCCACTCTCGAGTAAACAAATTTTCCTAATCTTTCTGTTCAAGCGCCATCTAC”, for which the binding signal is 1.37 RPM ratio (pull-down/input).

Take “GATGATTGTTCTCCCAGCTGATGAATTTATTTCTTCGAGTAAACAAATTTTCCTAATCTTTCTGTTCAAGCGCCATCTAC”: the binding signal is 3.01 RPM ratio (pull-down/input).

For the sequence “GATGATTGTTCTCCCAGCTGATGAATTATTTTGCTCGAGTAAACAAATTTTCCTAATCTTTCTGTTCAAGCGCCATCTAC”, the binding signal is 0.946 RPM ratio (pull-down/input).

Consider “GATGATTGTTCTCCCAGCTGATGAATTTTGTTTATCGAGTAAACAAATTTTCCTAATCTTTCTGTTCAAGCGCCATCTAC”, for which the binding signal is 7.19 RPM ratio (pull-down/input).
